# Data reported in the supplement of paper PMC10105736.
# Values without a mark were called inactive.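 How the source made its calls: active = MAPPIT score above the 99th percentile of random reference set scores in the same batch; inactive = at or below it.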
# B1: BomBc1 (protein)
# chain: MKCLILSFAIFVVLASQATAGNVIIGGVCQDCSPPVAENVVVGGQSYRTGRPGQGTVYINSPGAYLGALDGPIRRTGAGGGGGGGAQYPDGYSGRLPGGTYLHNKDCVGCSISGGGD
# B2: Snapin (protein)
# chain: MDSDSTVTSLEENTENFCTNPTRDILAEGITNLFKPTIERLDERVASTIQLQAELRGQLDALAAQLRDIEKAQSQIPEFADKVKELLNVKHKVTVISNVLVTSQERLTGLHKLIEKEQRRRQALLDSALSTNIS
# B3: eIF3f1 (protein)
# chain: MSALNLTVRVHPVVLFQVVDAFERRNADSHRVIGTLLGSVDKGVVEVTNCFCVPHKEHDDQVEAELSYALDMYDLNRKVNSNESVVGWWATGNDVTNHSSVIHEYYARECNNPVHLTVDTSLQGGRMGLRAYVCIQLGVPGGKSGCMFTPIPVELTSYEPETFGLKLLQKTVGVSPAHRPKTVPPMLDLAQISEASTKLQSLLDLILKYVDDVIAHKVTPDNAVGRQLLDLIHSVPHMTHEQFTQMFNANVRNLLLVITLSQLIKTQLQLNEKLTFLPTA
# B4: mgr (protein)
# chain: MTGIMDSVEMPKLPENQKTFAGIPEAVFLEEIDTFMSQPENENCEKVLQRLDEQHGKYRFMACNLEARRRKLKSQIPDLERSLEMVNVLRKEDEERETQFLLSDQVFIKTLVPPTKTVYLWLGASVMLEYPLDEAEALLNQNITSAVGNLKSVEHDQDFLRDQITTTEVNMARVYNWGVKKRQAATKTTATTPS
# B5: Os-C (protein)
# chain: MGFHMGRQLLLSGFLLVMLQMVTQTQARPQDVITVAGEETEVVIKREGDDDGDDDDSSSEETVEDSEESRRRRREVNTDNTPSARAVIPGEQVVPILLEAILPSVDAAGDRFARSVQFLKNLTPGSELFAVEKNE
# B6: MED19 (protein)
# chain: MMSNYGNMMDSPKSSPHGGGRSPVVARQDSSGTLKTTISLGKTPTIIHTGPFYSMKEPPAKAELTGDKDLMTEYGLHHTLTKFKEKKFKESLASFLQNIPGINDLITHPVENSTLRSVIEKPPIGGKELLPLTPVQLAGFRLHPGPLPEQYRTTYVTPARKHKNKHKKQKHKDGVTTGQESTLLDSAGLETYEKKHKKQKRHEDDKERKKRKKEKKRKKKNQSPEPGVGLLPGGASLGGAAGVMGATSLGSLGGGPGGPGLSSLSASMGPGVVGNMNSFSSSMQMQQQQQMPMQQQQMSSGGLLGSVLGTSGGPGGGGGGGGGGGGGVGGSLLMSQF
# Columns and labels:
# Assay in all cases: MAPPIT interaction score (arbitrary units); higher = stronger binary interaction signal, active = hit call of the paper
# Dpm3 = conditions: MAPPIT configuration: N-C; pair source set: screen_3
# Dysb = conditions: pair source set: Lit-BM-16
# Eato = conditions: MAPPIT configuration: N-N; pair source set: Lit-BS-16
# eIF3m = conditions: pair source set: Lit-BM-16
# pnr = conditions: MAPPIT configuration: N-N; pair source set: DPIM
# Elal = conditions: MAPPIT configuration: N-N; pair source set: Finley_Y2H
# Dpit47 = conditions: pair source set: RRS
# Vps51 = conditions: MAPPIT configuration: N-N; pair source set: Curagen_high_conf
# Doc1 = conditions: MAPPIT configuration: N-C; pair source set: screen_3
# 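Further: HEK293T cells with Epo stimulation, STAT-responsive firefly luciferase reporter, fold induction versus unstimulated cells divided by the larger fold induction of two negative controls lacking either bait or prey.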
binder,measurement,setting,value
B1,MAPPIT interaction score,Dpm3,0.481
B2,MAPPIT interaction score,Dysb; MAPPIT configuration: N-C,-2.54
same,MAPPIT interaction score,Dysb; MAPPIT configuration: N-N,0.529
B3,MAPPIT interaction score,Eato,0.224
same,MAPPIT interaction score,eIF3m; MAPPIT configuration: N-C,3.45
same,MAPPIT interaction score,eIF3m; MAPPIT configuration: N-N,5.78 (active)
same,MAPPIT interaction score,pnr,-0.504
B4,MAPPIT interaction score,Elal,0.515
B5,MAPPIT interaction score,Dpit47; MAPPIT configuration: N-C,1.62
same,MAPPIT interaction score,Dpit47; MAPPIT configuration: N-N,0.00721
same,MAPPIT interaction score,Vps51,-0.071
B6,MAPPIT interaction score,Doc1,-0.0798
